# Experimental data published in PubChem BioAssay (NCI).
# The panel holds about 83,000 compounds, 20% with a hit somewhere; the sample as a whole holds those more often.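 Single-dose data. Exposure time 48 hours. Values below 10 considered active.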 Calls of active or inactive are those of the source.
# Test system: SF-295 CNS
# Experiment: NCI-60 one-dose screen, 48 h (100 = growth as untreated, 0 = no growth, -100 = all killed)
# Details: 10 µM
row,Compound,growth
1,COCCCC/C(=N\OCCN)c1ccc(C(F)(F)F)cc1,90.3% (inactive)
2,Cc1ccccc1N=C(c1ccccc1)C1C(=O)c2ccccc2C1=O,93.6% (inactive)
3,O=C(O)C(c1ccccc1)C(O)c1ccccc1 (configuration not stated),96.5% (inactive)
4,CC(C)(C)c1cc(O)c(C(C)(C)C)cc1O,85.7% (inactive)
5,O=C(CCNNC(=O)c1ccncc1)NCc1ccccc1,105% (inactive)
6,CCCNc1ccc(C2=NCCCN2)cc1,91% (inactive)
7,O=[N+]([O-])c1ccc(O)c(S(=O)(=O)O)c1,102% (inactive)
8,O=C(O)c1cccc([N+](=O)[O-])c1O,90.8% (inactive)
9,C/C=C/CC(C)C(O)C1C(=O)NC(CC)C(=O)N(C)CC(=O)N(C)C(CC(C)C)C(=O)NC(C(C)C)C(=O)N(C)C(CC(C)C)C(=O)NC(C)C(=O)NC(C)C(=O)N(C)C(CC(C)C)C(=O)N(C)C(CC(C)C)C(=O)N(C)C(C(C)C)C(=O)N1C (configuration not stated),-16.7% (active)
10,O=[N+]([O-])c1ccc(N=Nc2ccccc2)cc1,91.3% (inactive)
11,O=C(CC(=O)c1ccccc1O)c1ccccc1,89.5% (inactive)
12,CCCCCCCCCCCCCCCCC1CC(=O)OC1=O (configuration not stated),99.3% (inactive)
13,O=C1c2ccccc2C(=O)N1OCc1ccccc1,110% (inactive)
14,C[C@@H](c1ccccc1)[C@@H](C(=O)O)c1ccccc1,98.6% (inactive)
15,CC(=O)C1CCCCC1,92.4% (inactive)
16,Nc1ccc(CC(=O)O)c(N)c1,104% (inactive)
17,CN(C)c1ccc(CNC(C(=O)c2ccccc2)c2ccccc2)cc1 (configuration not stated),98.1% (inactive)
